Compounds with a hit are over-represented: about 5.4% of the library has one in this group of screens.
HSF1 activator – HSF-1 activators, primary screen, NIH3T3-HGL cells, MG132 stress, luminescence, single point; activation, % at 9 µM; 300,000 compounds, 1.7% hits; AID 504408, 2011; NIH3T3-HGL HSF-1 luciferase reporter, 8 h; 100% = twice DMSO control signal;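 active = mean replicate activation of at least 50% with a set share of replicates each reaching 50%; inconclusive = only one of those two conditions met; inactive = mean below 50% and too few replicates reaching it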
AHR activator – AHR activators, primary screen, cell-based, luminescence, luciferase reporter, human; AHR-responsive luciferase reporter cells; activation, % at 5 µM; 320,000 compounds, 2.5% hits; AID 2796, 2010; in the data active = activation above about 47%
Target sequence (P35869 whole entry, looked up): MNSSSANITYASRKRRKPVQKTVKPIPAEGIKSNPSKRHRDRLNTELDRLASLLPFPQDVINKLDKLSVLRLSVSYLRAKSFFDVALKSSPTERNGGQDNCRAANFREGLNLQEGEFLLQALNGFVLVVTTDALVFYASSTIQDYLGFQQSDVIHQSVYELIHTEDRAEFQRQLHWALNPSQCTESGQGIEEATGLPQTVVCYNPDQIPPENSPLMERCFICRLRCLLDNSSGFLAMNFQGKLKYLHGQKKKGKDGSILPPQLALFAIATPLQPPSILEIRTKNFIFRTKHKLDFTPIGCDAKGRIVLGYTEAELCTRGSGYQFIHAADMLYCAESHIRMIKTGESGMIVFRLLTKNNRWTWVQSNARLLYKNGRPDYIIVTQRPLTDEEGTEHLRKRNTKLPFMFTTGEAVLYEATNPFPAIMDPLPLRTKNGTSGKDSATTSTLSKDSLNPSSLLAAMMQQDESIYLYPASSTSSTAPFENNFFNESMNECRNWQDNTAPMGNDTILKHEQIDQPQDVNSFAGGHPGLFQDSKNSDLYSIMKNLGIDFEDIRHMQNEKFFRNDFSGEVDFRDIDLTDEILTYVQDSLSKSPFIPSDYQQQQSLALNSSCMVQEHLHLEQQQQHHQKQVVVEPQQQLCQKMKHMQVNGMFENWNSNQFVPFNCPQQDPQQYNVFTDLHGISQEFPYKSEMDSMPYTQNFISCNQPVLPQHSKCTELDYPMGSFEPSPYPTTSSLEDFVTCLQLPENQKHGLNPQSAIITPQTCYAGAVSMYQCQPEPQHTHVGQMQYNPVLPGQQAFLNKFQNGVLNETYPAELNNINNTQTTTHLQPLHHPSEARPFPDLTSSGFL
DAX1 inh – DAX1 (NR0B1) inhibitors, primary screen, cell-based, HEK293, Gal4-DAX1, luciferase luminescence; HEK293 Gal4-DAX1 luciferase reporter; 340,000 compounds, 0.99% hits; inhibition, % at 6.75 µM; Nuclear receptor subfamily 0 group B member 1 (Homo sapiens), P51843;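 active = inhibition above the mean over all tested compounds plus 3 SD, cut at about 4.2% in these data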;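 note: inhibition shows as a rise in luminescence from relieved DAX1 repression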
GAA850 FXN act – FXN promoter activators, primary screen, cell-based, luciferase luminescence, HEK293 lucGAA850; HEK293 lucGAA850 FXN promoter luciferase reporter, 24 h; percent of 10 µM SAHA response; activation, % at 6 µM; 360,000 compounds, 0.56% hits;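 active = activation above the average of all compounds screened plus 3 SD, cutoff fixed separately per campaign, cut at about 7.5% in these data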
HSF1 inhib – HSF1 inhibitors in luciferase reporter cells, primary screen, cell-based, NIH3T3, luminescence; AID 2098, 2009; activity change, negative = inhibition, % at 7.5 µM (by protocol); NIH3T3-HGL HSE-luciferase, MG132-induced, luminescence 8 h; active compounds read low; 300,000 compounds, 0.77% hits;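 active = more than half of replicate wells show activity change below -50%, luminescence cut by over half; inconclusive = some wells, but at most half, below -50%; inactive = no replicate well below -50%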;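 note: luciferase reports HSF-1 transcriptional activity via heat shock element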
GAA30 counter – GAA30 FXN promoter activators, confirmation, counter-screen for GAA850 frataxin promoter activator project, cell-based, luminescence, HEK293, lucGAA30, triplicate | 1,900 compounds, 66% hits | shares compounds with GAA850 FXN act | HEK293 lucGAA30 FXN promoter luciferase, 24 h; DMSO = 0%, 5 µM ipriflavone = 100% | activation, % at 6 µM;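 active = mean activation above the mean of solvent-only control wells plus 3 SD, cut at about 22% in these data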;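 note: counterscreen of GAA850 promoter hits where activity marks nonselective or luminescence artifacts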
FXN GAA850 conf – FXN GAA850 promoter activators in reporter cells, confirmation, cell-based, luminescence, HEK293 lucGAA850, triplicate; shares compounds with GAA850 FXN act; HEK293 lucGAA850 FXN promoter luciferase reporter, 24 h; 100% = activation by SAHA; activation, % at 6 µM; 1,900 compounds, 86% hits; AID 588351, 2011;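 active = mean activation above a set limit taken from the primary screen, cut at about 8% in these data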
Hits are given with their value; n = inactive; u = inconclusive; x = no result given.

SMILES | HSF1 activator | AHR activator | DAX1 inh | GAA850 FXN act | HSF1 inhib | GAA30 counter | FXN GAA850 conf
O=c1c2c3c(sc2nc2n1N=C(c1cccs1)CS2)CCCC3 | n | n | n | 9.6 | n | 87 | 40
COc1ccccc1C(=O)COC(=O)CCNS(=O)(=O)c1ccc(C)c(C)c1 | n | n | n | n | n | x | x
C[C@H]1c2cccc(O)c2C(=O)C2C(=O)C3(O)C(=O)C(C(N)=O)C(=O)[C@@H](N(C)C)[C@@H]3[C@@H](O)[C@@H]21 (stereo partly specified) | x | n | n | 14.2 | x | 41.2 | 12.7
COc1cc(NC(=O)Cn2ncc(Cl)c(Cl)c2=O)c(C)cc1[N+](=O)[O-] | n | x | n | 11.8 | -92.7 | n | n
Oc1ccc2ccccc2c1/C=N/c1nccs1 | n | n | n | n | n | x | x
COc1ccc(OC)c(Nc2nc(-c3sc(C)nc3C)cs2)c1 | n | n | n | n | n | x | x
O=C(Oc1ccccc1/C=C\C(=O)c1cc2ccccc2o1)c1ccccc1 | 366.1 | 67.8 | n | 8.7 | n | 110.8 | 42.7
COc1cccc(CNC(=O)Cn2cc3c(n2)CCCC3)c1 | n | n | n | 16 | n | 23 | 10
Cn1c(CS/C(N)=N/N=C/c2ccccc2)c(Br)c(=O)n1-c1ccccc1 | n | n | n | n | n | x | x
CC1CN(c2ccc(Oc3ccccc3)cc2)c2nc3c(c(=O)n(CC(N)=O)c(=O)n3C)n2C1 (stereo unspecified) | n | n | n | 18.0 | n | n | n
Cc1cccnc1NC(=O)Nc1cccc(F)c1 | x | x | n | n | x | x | x
CC(=O)C1CCC2C3CC=C4N(C)C(=O)CCC4(C)C3CCC12C (stereo unspecified) | x | x | n | n | x | x | x
Cc1ccc(-c2csc(NC(=O)CN3CC(C)OC(C)C3)n2)cc1 (stereo unspecified) | n | n | n | n | n | x | x
COc1ccc(S(=O)(=O)N2CCOCC2)cc1NC(=O)COC(=O)C1COc2ccccc2O1 (stereo unspecified) | n | n | n | n | n | x | x
Nc1nc(Nc2ccccc2)nc(N2CCCC2)c1[N+](=O)[O-] | n | n | n | 11.2 | n | 74.9 | 38.8
O=C1OC(/C(=C\Nc2cc(Cl)ccc2O)[N+](=O)[O-])c2ccccc21 (stereo unspecified) | n | n | n | 12.1 | n | 51.4 | n
COC(=O)c1ccc(N2C(=O)CC(N3CCN(C(=O)c4ccco4)CC3)C2=O)cc1 (stereo unspecified) | n | n | n | 11.5 | n | n | 8.2
O=C(NCCc1cccnc1)C1CCC(=O)N(CCc2cccc(F)c2)C1 (stereo unspecified) | n | x | n | n | n | x | x
O=c1[nH]c2cc3c(cc2cc1CN(Cc1cccnc1)C(=S)NCc1ccco1)OCCO3 | n | n | n | n | n | x | x
COc1cccc(C(=O)Oc2ccccc2/C=C\C(=O)c2cc3ccccc3o2)c1 | 130.9 | x | n | 7.8 | n | 95.2 | 45.3
O=C1c2ccccc2C(=O)N1CCc1c[nH]c2ccccc12 | n | n | 13.4 | 9.0 | n | 87.7 | 37.4
O=C(CN1c2ccccc2Sc2ccccc21)N/N=C/c1ccc(Cl)cc1Cl | n | n | n | n | n | x | x
CN(C)c1ccc(O)c2c1CC1CC3[C@@H](N(C)C)C(=O)C(C(N)=O)C(=O)[C@]3(O)C(=O)C1C2=O (stereo partly specified) | x | n | n | 10.8 | x | 35.2 | 10.9
Cc1ccc(N2CCN(S(=O)(=O)c3c(C)nc4scc(C)n4c3=O)CC2)c(C)c1 | n | n | n | n | n | x | x
Oc1ccc(/C=N/N2CCCCC2)cc1O | n | n | n | 12 | n | 55 | 28
SMILES | HSF1 activator | AHR activator | DAX1 inh | GAA850 FXN act | HSF1 inhib | GAA30 counter | FXN GAA850 conf
CCCCn1nc(NC(=O)c2cccs2)c2cc3ccccc3nc21 | n | n | n | n | n | x | x
Cc1ccc(OCCSc2nc(N)cc(N)n2)cc1 | n | n | n | 9.1 | n | 110.0 | 37.4
CCOC(=O)C(N=Nc1nn[nH]n1)C(C)=O (stereo unspecified) | x | x | n | n | x | x | x
COc1ccc(N2CCN(C(=O)CCCOc3cc(=O)n(C)c4ccccc34)CC2)cc1 | n | n | n | n | n | x | x
CCN=c1scc(-c2cccs2)n1/N=C/c1cc(OC)ccc1O | x | n | n | n | x | x | x
O=C(CN1C(=O)CSc2ccc(S(=O)(=O)N3CCOCC3)cc21)NCc1ccc(Cl)cc1 | n | n | n | n | n | x | x
COc1cccc(-c2cnc3c(NC=O)cc(-c4ccc(N5CCN(C)CC5)cc4)cn23)c1 | x | x | x | 8.8 | x | 83.2 | 40.0
O=C(O)CC1c2ccccc2CCN1S(=O)(=O)c1cccs1 (stereo unspecified) | n | n | x | n | n | x | x
COc1ccc(CC(N)c2csc(NC(=O)Nc3ccccc3Cc3ccccc3)n2)cc1 (stereo unspecified) | x | x | x | 14.9 | x | n | 7.7
O=C(Nc1ccc2oc(-c3cccc4ccccc34)nc2c1)c1ncn[nH]1 | n | n | n | 8.8 | n | 104.5 | 40.6
O=C(/C=C/c1ccccc1)CC(=O)c1ccccc1O | n | n | 4.4 | 8.9 | n | 72.4 | 29.1
COC(=O)c1ccccc1NC(=O)c1ccc(-c2cccc(Cl)c2)o1 | n | n | n | n | n | x | x
Cc1nnc(NCc2ccccc2)c2ccccc12 | n | n | n | n | n | x | x
COc1ccc(NC(=O)CN2CCC(C(N)=O)(N3CCCCC3)CC2)c(OC)c1 | n | n | n | n | n | x | x
NNc1ccc(Cl)c(C(=O)O)c1 | n | n | n | 8.7 | n | 81.4 | 22.7
COc1ccc(-c2cc3cc4c(cc3cn2)OCO4)cc1 | x | n | n | n | x | x | x
COc1cc(OC)c(-c2nn3c(C4CCCCC4)nnc3s2)cc1OC | n | n | n | 12.8 | n | n | 11.6
O=C(CC1N=C(Cc2ccccc2)NNC1=O)N/N=C/c1ccc([N+](=O)[O-])cc1 (stereo unspecified) | n | n | n | n | n | x | x
CCOC(=O)NC(=O)CSc1nc(C)cc(C)c1C#N | n | n | n | 8.2 | n | 102.8 | 29.9
Cc1ccc(NC2=NCC(=O)N2Cc2ccc3c(c2)OCO3)cc1 | n | n | n | n | n | x | x
CN(c1ccc(C(=O)NCCSC(C)(C)C)cc1)S(C)(=O)=O | n | n | n | 8.1 | n | 104.0 | 30.2
CC[C@]1(C(=O)OC)[C@H]2C(=O)N(Cc3ccccc3)C(=O)[C@H]2[C@H]2CN=C(SCC3CC3)N21 | x | x | n | 17 | x | 30 | 18
Cc1oncc1C(=O)Nc1cccc2ccccc12 | n | x | n | n | n | x | x
CC(C)(C)NC(=O)C(=O)N/N=C/c1ccc(Br)cc1 | n | n | n | n | n | x | x

Assay outcomes: PubChem, several laboratories
